In PubChem BioAssay:

These compounds were tested against 6-phosphogluconate dehydrogenase, decarboxylating (Homo sapiens) (UniProt P52209) (assay: inhibition of human phosphogluconate dehydrogenase – biochemical, recombinant enzyme, NADPH absorbance, primary screen (AID 1159550)). Details: recombinant 6PGD, NADPH absorbance 341 nm; at 10 µM; stronger effect = higher value;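 active = at least 20% inhibition of 6-phosphogluconate dehydrogenase activity; inactive = the rest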.
Chain of 6-phosphogluconate dehydrogenase, decarboxylating (Homo sapiens) (P52209 whole entry, looked up): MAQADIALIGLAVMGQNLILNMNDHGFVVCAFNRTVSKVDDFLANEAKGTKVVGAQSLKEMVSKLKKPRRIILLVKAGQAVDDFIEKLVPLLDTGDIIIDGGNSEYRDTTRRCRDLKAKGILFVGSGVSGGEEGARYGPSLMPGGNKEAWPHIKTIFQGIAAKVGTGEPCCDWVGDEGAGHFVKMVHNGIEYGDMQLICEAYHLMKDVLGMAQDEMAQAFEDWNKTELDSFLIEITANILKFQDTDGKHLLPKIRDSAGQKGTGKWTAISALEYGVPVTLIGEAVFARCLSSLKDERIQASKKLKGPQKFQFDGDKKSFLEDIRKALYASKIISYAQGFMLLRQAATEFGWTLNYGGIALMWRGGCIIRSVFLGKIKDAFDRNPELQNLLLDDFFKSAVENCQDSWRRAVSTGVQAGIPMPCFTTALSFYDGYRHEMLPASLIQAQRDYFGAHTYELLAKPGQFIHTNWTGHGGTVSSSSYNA

inhibition, inactive:
COC(=O)CCC(=O)O[C@H]1CCC2(C)C(CCC3C2C(=O)[C@@H](O)C2(C)C3CC3OC4(CCC(C)CO4)C(C)C32)C1 (stereo not given in full) 4.65%
CS(=O)(=O)c1ccc(C2=C(c3ccccc3)C(=O)OC2)cc1 -26.3%
Cc1cccc(C)c1NC(=O)C1CCCCN1C (stereo not given) 10.7%
CC(=O)OC1CCC2(C)C(CCC3C2CCC2(C)C3CC3OC4(CCC(C)CO4)C(C)C32)C1 (stereo not given) 4.61%
COc1ccc(/C=C/C(=O)Nc2ccccc2C(=O)O)cc1OC 5.84%
CCCCC(=O)N(Cc1ccc(-c2ccccc2-c2nn[nH]n2)cc1)[C@H](C(=O)O)C(C)C -2.51%
CC(C(=O)O)c1ccc(-c2ccccc2)c(F)c1 (stereo not given) 19%
CC(=O)OC1CCC2(C)C(CCC3C2CC(=O)C2(C)C3CC3OC4(CCC(C)CO4)C(C)C32)C1 (stereo not given) 5.72%
Nc1ncnc2c1ncn2[C@@H]1O[C@H](CO)[C@@H](O)[C@@H]1O -15.7%
O=c1ccc2ccc(O)c(O)c2o1 2.02%
CCOC(=O)c1c(C)cc(O)c(C)c1O -2.48%
CN(C)c1nc(N(C)C)nc(N(C)C)n1 11.2%
CC[C@@H](CC[C@@H](C)[C@H]1CC[C@H]2[C@@H]3CC=C4C[C@@H](O)CC[C@]4(C)[C@H]3CC[C@]12C)C(C)C 10.4%
Cc1occc(=O)c1O 8.86%
CC(C)/C(O)=C1/C(=O)O[C@@H](c2ccoc2)[C@]2(C)C(O)[C@@H](O)[C@@]34OC5(C)OC67CC(C)(C(O)[C@]6(O)[C@@H](O)[C@]3(O5)C12)[C@H](CC(=O)O)[C@]74C (stereo not given in full) 16.8%
